In all, about 320,000 compounds went through this assay and about 22,000 (6.9%) were called active. About 27% were inconclusive and are not listed. Calls come from the whole dose curve; as a rule, active = well fitted inhibition curve with a large enough effect; inconclusive = small, poorly fitted or top-dose-only effect, or another doubt; inactive = no such curve, though single readings can be large or run the other way. Shown is part of a subset that was picked to be rich in actives. Where a call stands in place of a potency, no number is given.
Potency is the fitted concentration of half-maximal effect.

The nature of the assay: Primary qHTS for delayed death inhibitors of the malarial parasite plastid, 96 hour incubation. As to conditions: P. falciparum luciferase reporter growth; series mostly up to 28.7 µM. In short, it runs like this:
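Luminescence readout: decreased luciferase signal marks inhibited growth of reporter-expressing P. falciparum in infected red cells (2% hematocrit, 0.05% parasitemia final), exposed to compound two generations (96 h, 37 C, 5% CO2).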
(In general: qHTS replaces the single test concentration by a dilution series.)
For the molecule `CCOC(=O)c1c(N=CN(C)C)c(C#N)c2n1CCCC2`, the Potency entry is “inactive”.

For the molecule `COc1ccccc1C(=O)N/C(=C/c1ccco1)C(=O)Nc1ccc(C(=O)O)cc1`, the Potency entry is “inactive”.

In the case of `Cc1ccc(Cl)cc1N1CCN(C(=O)c2cccc3c(=O)c(C)c(-c4ccccc4)oc23)CC1`, the Potency was 2.08 µM (active).

Take `COC(=O)C1[C@H]2SC(C)(C)C(C(=O)OC)N2C(=O)N1Cc1nc2ccccc2s1` (stereo partly drawn): the Potency entry is “inactive”.

In the case of `COC(=O)Cc1ccc(OCC(=O)NC2CCCC2)cc1`, the Potency entry is “inactive”.

`Cc1nc(-c2ccc(Cl)cc2)sc1C1(C)CC(c2ccccc2F)=NO1` (stereo not drawn): the Potency entry was “inactive”.

In the case of `CN(CCO)c1ccc(/C=N/Nc2nncc3ccccc23)cc1`, the Potency entry was “inactive”.

In the case of `CCc1ccc(NC(=O)N[C@H](C(=O)O)C(C)CC)cc1` (stereo partly drawn), the Potency result was “inactive”.

As to `CCCCC(=O)N/N=C(\C)CC(=O)Nc1cc(Cl)ccc1OC`, the Potency entry is “inactive”.

On to `COc1cccc(NC(=O)c2nn(C34CC5CC(CC(C5)C3)C4)cc2[N+](=O)[O-])c1`, for which the Potency is 8.28 µM (active).

Turning to `Cc1ccc(C)c(NC(=O)c2ccc3nccnc3c2)c1`, the Potency was 8.28 µM (active).

As for `Cc1ccc(OCC(=O)Nc2ccc(C(=O)O)cc2NC(=O)COc2ccc(C)c(C)c2)cc1C`, the Potency entry is “inactive”.

In the case of `Cc1ccc(OCc2cc(C(=O)N(C)CCc3ccccc3)no2)cc1C`, the Potency is 13.1 µM (active).

`CCC(CC)c1nnc(NC(=O)C2CCN(C(=O)c3ccco3)CC2)s1`: the Potency result is “inactive”.

Turning to `Cc1cccc(N2CCN(C(=O)c3cnn4c(C(F)F)cc(-c5ccccc5)nc34)CC2)c1C`, the Potency result was “inactive”.

Consider `COc1ccc(OC)c(-c2csc(NC(=O)COC(=O)C3CC3)n2)c1`, for which the Potency result was “inactive”.

For `CCOC(=O)C(O)(c1ccc(N)c(OC)c1)C(F)(F)F` (stereo not drawn), the Potency is 2.62 µM (active).

Consider `O=C(N/N=C/c1cccnc1)c1cc2ccccc2cc1O`, for which the Potency result is “inactive”.

Take `Cc1ccc(NS(=O)(=O)c2cc3c(cc2C)NC(=O)CO3)cc1`: the Potency result is “inactive”.

For the molecule `CCOCC(=O)Nc1cc(OC)c(Cl)cc1OC`, the Potency entry is “inactive”.

Regarding `COc1ccc(/C(C)=N/N2CCOCC2)c(O)c1`, the Potency entry is “inactive”.

Take `Cc1ccc(C)c(OCCC(=O)OCC(=O)NC(=O)NCc2ccccc2)c1`: the Potency result is “inactive”.

With `O=C(COC(=O)c1ccc2ncsc2c1)Nc1ccc(Cl)cc1`, the Potency entry is “inactive”.

As to `CCOC(=O)c1csc(NC(=O)Nc2cccc(OC)c2)n1`, the Potency result was “inactive”.

As for `CC(C)(C)OC(=O)NNc1c2ccccc2nc2ccccc12`, the Potency entry was “inactive”.

Consider `O=C(CCNC(=O)c1ccc([N+](=O)[O-])cc1)NC1CCCCC1`, for which the Potency entry was “inactive”.

As for `CC(=O)c1sc(NC(=O)CCCOc2ccccc2C)nc1C`, the Potency result is “inactive”.

In the case of `C/C(=N\NC(=O)c1cccc([N+](=O)[O-])c1)c1cccnc1`, the Potency result is “inactive”.

With `O=C(Nc1ccccc1N1CCCCC1)c1ccc2nccnc2c1`, the Potency entry is “inactive”.

Take `CC(CCn1cccn1)NC(=O)CCc1nnc(CCc2ccccc2)o1` (stereo not drawn): the Potency entry is “inactive”.

For the molecule `O=C(N/N=C/c1c[nH]c2ccccc12)c1ccccc1O`, the Potency is 11.7 µM (active).

Regarding `Cc1cccc(-n2c(N)c(C(=O)N3CCN(C)CC3)sc2=S)c1`, the Potency result is “inactive”.

Regarding `CCCc1cc(=O)oc2cc(OCC(=O)Nc3ccc(CN4CCOCC4)cc3)c(Cl)cc12`, the Potency is 10.4 µM (active).

Regarding `COC(=O)C(O)(c1ccc(NC(=O)c2ccco2)c(OC)c1)C(F)(F)F` (stereo not drawn), the activity change, negative = inhibition is 2.22% [at 5.75 µM] (inactive).

Turning to `N#Cc1ccccc1-n1c(N)c(C(=O)N2CCCC2)sc1=S`, the Potency was 3.7 µM (active).

As for `O=C(NNc1c2ccccc2nc2ccccc12)c1cc2ccccc2cc1O`, the Potency is 3.7 µM (active).

With `COC(=O)c1ccc(NC(=O)CSc2nc(N)c(NC(=O)c3ccc(Br)o3)c(=O)[nH]2)cc1`, the Potency result was “inactive”.

For `COc1ccc2oc(=O)c(C(=O)N3CCCc4ccccc43)cc2c1`, the Potency result is “inactive”.

In the case of `CCc1cc(=O)oc2c(C)c(OCC(=O)NCCN3CCOCC3)ccc12`, the Potency result was “inactive”.

Take `COc1ccc(Cl)cc1S(=O)(=O)N1CCC(O)(c2ccc(Cl)cc2)CC1`: the Potency result was “inactive”.

On to `Cc1cccc(-c2nc3ccc(C(=O)NCCN4CCN(C)CC4)cc3nc2-c2cccc(C)c2)c1`, for which the Potency is 11.7 µM (active).

For the molecule `CC(=O)Nc1ccc(S(=O)(=O)Oc2ccc(Br)cc2C(=S)N2CCOCC2)cc1`, the Potency result is “inactive”.

For the molecule `COc1ccc(CCNC(=O)NS(=O)(=O)c2ccc(C)cc2)cc1OC`, the Potency entry was “inactive”.

Regarding `COc1cc(NC(=O)CN2C(=O)NC(C)(c3ccc(OC(F)F)cc3)C2=O)cc(OC)c1OC` (stereo not drawn), the Potency result was “inactive”.

With `CCOc1cc(C(C(=O)NCC2CCCO2)N(C(=O)Cn2nnc3ccccc32)c2cccc(OC)c2)ccc1O` (stereo not drawn), the Potency result was “inactive”.

For the molecule `CCSc1ncnc2c(C#N)c3n(c12)CCCCC3`, the Potency is 11.7 µM (active).

Turning to `COc1cccc(CC(=O)Nc2ccc(-c3csc(C)n3)cc2)c1`, the Potency result was “inactive”.

Take `O=C(N/N=C/c1c[nH]c2ccccc12)c1cc2ccccc2o1`: the Potency result was “inactive”.

With `Cc1occc1C(=O)N1CCCc2ccccc21`, the Potency was 10.4 µM (active).

Take `Cn1cc([N+](=O)[O-])c(C(=O)Nc2ccc3c(c2)OCCO3)n1`: the Potency entry was “inactive”.

Consider `CCCCCCC(=O)Nc1nc(C)c(-c2csc(Nc3cccc(OC)c3)n2)s1`, for which the Potency was 7.38 µM (active).

Turning to `Cc1c(C)c(C)c(S(=O)(=O)NCCc2ccccn2)c(C)c1C`, the Potency result was “inactive”.

Take `CN(Cc1cccnc1)C(=O)c1cc(COc2ccc3ncccc3c2)on1`: the Potency result was “inactive”.

With `CCOc1ccc(S(=O)(=O)Nc2ccc(OC)nc2)cc1`, the Potency result was “inactive”.

Take `COc1cc(C(=O)NCc2nnc(SCC(=O)c3ccc(Cl)cc3)o2)cc(OC)c1OC`: the Potency entry is “inactive”.

With `CCC(=O)N1CCCc2ccccc21`, the Potency entry is “inactive”.

For the molecule `COc1ccc(CNC(=O)CCN2C(=O)c3ccccc3C2=O)cc1`, the Potency result is “inactive”.

For the molecule `CC(Oc1cc2oc(=O)c3c(c2cc1Cl)CCCC3)C(=O)NCc1ccncc1` (stereo not drawn), the Potency entry is “inactive”.

Regarding `CN(C)C(CNC(=O)c1ccc(OCc2cn3ccccc3n2)cc1)c1ccco1` (stereo not drawn), the Potency entry was “inactive”.

Turning to `CSc1ccccc1OCc1cc(C(=O)N(C)CCc2c(C)n[nH]c2C)no1`, the Potency result is “inactive”.

Take `COc1ccc(NC(=O)CNC(=O)Cc2ccccc2)cc1OC`: the Potency result is “inactive”.

For the molecule `COc1ccc(-c2csc(NC(=O)COC(=O)Cc3ccc(Cl)cc3Cl)n2)cc1`, the Potency result was “inactive”.

On to `O=[N+]([O-])c1cc(S(=O)(=O)NCCc2ccccn2)ccc1Cl`, for which the Potency result was “inactive”.

As for `O=C(/C=C/c1cccc([N+](=O)[O-])c1)OCC(=O)N1CCOCC1`, the Potency result was “inactive”.

Take `Cc1cc(C)n(CC(C)NCc2c(C(=O)N3CCOCC3)nc3c(C)cccn23)n1` (stereo not drawn): the Potency entry is “inactive”.

In the case of `O=C(N/N=C/c1cccc(OC(=O)c2ccc([N+](=O)[O-])cc2)c1)c1cccnc1`, the Potency entry is “inactive”.

Regarding `COc1cccc(NC(=O)c2ccc(Cn3cc([N+](=O)[O-])cn3)o2)c1`, the Potency entry was “inactive”.

`CC(C)c1nnc(NC(=O)COC(=O)/C=C/c2ccc([N+](=O)[O-])cc2)s1`: the Potency entry was “inactive”.

Consider `CC1(C)CC(=O)C=C(N2CCCC2)C1`, for which the Potency result is “inactive”.

Turning to `CCOC(=O)C(O)(c1ccc(N=Cc2ccccc2O)c(C)c1)C(F)(F)F` (stereo not drawn), the Potency result was “inactive”.

For the molecule `Cc1nnc(NC(=O)c2ccc3nccnc3c2)s1`, the Potency entry is “inactive”.

With `Cc1ccc(-n2c(N)c(C(=O)N3CCOCC3)sc2=S)c(C)c1`, the Potency entry is “inactive”.

In the case of `COc1cc(NC(=O)c2ccc(-c3csc(C)n3)cc2)c(OC)cc1Cl`, the Potency is 4.15 µM (active).

For the molecule `COc1ccc(-c2ccc(OC(=O)NC3CCS(=O)(=O)C3)cc2)cc1` (stereo not drawn), the Potency result is “inactive”.

Take `COCCCN1C(=O)c2ccc(C(=O)OCC(=O)NCc3ccccc3OC)cc2C1=O`: the Potency entry is “inactive”.

Turning to `C=CCCC(=O)Nc1nc(C)c(-c2csc(Nc3ccc(Cl)cc3)n2)s1`, the Potency was 0.657 µM (active).

In the case of `CC1(C)CC(N2CCN(C(c3ccccc3)c3ccccc3)CC2)=CC(=[N+]2CCCCC2)C1`, the Potency is 0.415 µM (active).

On to `CCCCC(=O)Nc1nc(C)c(-c2csc(Nc3ccc(Cl)cc3)n2)s1`, for which the Potency was 3.29 µM (active).

In the case of `CSC(=S)N/N=C/c1c[nH]c2ccccc12`, the Potency entry is “inactive”.

In the case of `Cc1cc(=O)oc2c(C)c(OCC(=O)NCCc3ccc(S(N)(=O)=O)cc3)ccc12`, the Potency entry is “inactive”.

On to `O=C(NC1CCCCC1)c1cc([N+](=O)[O-])ccc1N1CCOCC1`, for which the Potency entry was “inactive”.

`O=C(COC(=O)C1(c2ccc(F)cc2)CCCC1)N1CCNC1=O`: the Potency result is “inactive”.

Take `CCN(CC(=O)Nc1cc(Cl)ccc1C)C(=O)CN1C(=O)NC2(CCCC2)C1=O`: the Potency entry is “inactive”.

With `O=[N+]([O-])c1ccc(N/N=C/c2ccccc2)cc1`, the Potency result was “inactive”.

On to `CCOc1ccc(C(=O)Nc2ccc(CN3CCOCC3)cc2)cc1Cl`, for which the Potency result is “inactive”.

With `O=C(Nc1cccc([N+](=O)[O-])c1)N1CCc2ccccc2C1`, the Potency result was “inactive”.

In the case of `Cc1cc(S(=O)(=O)N2CCOCC2)ccc1OCC(=O)Nc1cccc(C(F)(F)F)c1`, the Potency result was “inactive”.

Take `Cc1nc(C)c(-c2csc(NCCc3ccccc3)n2)s1`: the Potency entry was “inactive”.

In the case of `O=C(c1cc(-c2ccc(Cl)cc2)on1)N1CCN(c2ccccc2)CC1`, the Potency entry was “inactive”.

`Cc1cccc(C(=O)NCCCN(C)CCCNC(=O)c2cccc(C)c2)c1`: the Potency entry is “inactive”.

Consider `O=C1CC(N2CCN(C(c3ccccc3)c3ccccc3)CC2)C(=O)N1` (stereo not drawn), for which the Potency entry was “inactive”.

For the molecule `CC(C)OCCCNC(=O)CN1C(=O)/C(=C/c2ccccc2F)Oc2ccccc21`, the Potency result was “inactive”.

For the molecule `C[C@]12CC[C@@H]3c4ccc(O)cc4C[C@@H](CCCCCCCCCS(=O)CCCC(F)(F)C(F)(F)F)C3[C@@H]1CC[C@@H]2O` (stereo partly drawn), the Potency is 6.01 µM (active).

`CCCCCCC(=O)Nc1nc(C)c(-c2csc(Nc3cc(Cl)ccc3OC)n2)s1`: the Potency is 2.62 µM (active).

On to `Cc1ccc(C)c(N2CCN(S(=O)(=O)c3c(C)[nH]c(C)c3C(=O)N3CCCC3)CC2)c1`, for which the Potency entry was “inactive”.

On to `Cc1cccc(C(=O)NCCCN2CCCC2=O)c1`, for which the Potency result is “inactive”.

Consider `COc1ccc(OC)c(Nc2nc(-c3ccc(O)c(O)c3)cs2)c1`, for which the Potency result was “inactive”.

In the case of `COc1ccc(CCc2nnc(CCC(=O)NCc3cnn(-c4ccccc4C)c3)o2)cc1`, the Potency is 9.28 µM (active).

As for `CCCCN(C)CCC(=O)Nc1ccc(Cl)cc1`, the Potency entry was “inactive”.

Take `O=[N+]([O-])c1ccc2c(c1)C(N1CCOCC1)/C(=C/C1(O)CCCCC1)O2` (stereo not drawn): the Potency was 1.65 µM (active).

In the case of `O=C(CC1C(=O)NCCN1CC(c1ccccc1)c1ccccc1)NCC1CCOCC1` (stereo not drawn), the Potency result is “inactive”.

In the case of `CN1CCN(Cc2c(C(=O)N3CCc4ccccc4C3)nc3ccc(Cl)cn23)CC1`, the Potency entry is “inactive”.

For `O=C(COc1ccccc1Cl)N1CCCCCCC1`, the Potency result was “inactive”.
